An excerpt weighted towards active compounds, which were near 2.9% of everything screened.
DRD3 antagonist – qHTS of D3 Dopamine Receptor Antagonist: qHTS. D(3) dopamine receptor (Homo sapiens), P35462. D3R cells, DiscoveRx beta-arrestin luminescence, antagonist mode; active compounds read low. max response, negative = inhibition, %. hit rate 2.5% among 360,000; in the data active = max response below about -50%; inconclusive = no clear call, values can overlap the other calls; note: % is set by controls: 0 for no effect and ±100 for the full control effect
Target sequence (P35462 whole entry, looked up): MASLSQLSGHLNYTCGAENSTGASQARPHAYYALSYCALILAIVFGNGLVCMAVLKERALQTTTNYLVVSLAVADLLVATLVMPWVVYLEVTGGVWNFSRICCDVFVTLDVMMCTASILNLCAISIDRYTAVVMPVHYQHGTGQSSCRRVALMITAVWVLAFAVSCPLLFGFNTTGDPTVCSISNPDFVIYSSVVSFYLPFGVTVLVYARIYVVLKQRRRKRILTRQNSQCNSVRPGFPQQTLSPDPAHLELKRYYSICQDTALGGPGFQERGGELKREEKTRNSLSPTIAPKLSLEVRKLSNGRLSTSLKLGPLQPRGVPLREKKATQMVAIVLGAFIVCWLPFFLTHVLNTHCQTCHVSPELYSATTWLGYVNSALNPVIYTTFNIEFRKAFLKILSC
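Cells plated overnight at 1500 cells/well, then exposed to library compounds with dopamine controls for 90 minutes at 37 degrees C. DiscoveRx reagent added for 30–60 minutes at room temperature; luminescence read, quantitative HTS format.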
a7 integrin act – qHTS for Activators of Integrin-Mediated Alleviation for Muscular Dystrophy | Potency, µM (top dose mostly 38.3 µM), without a hit: at the highest dose activation, usual class: activators | alpha7betagal myoblasts, beta-gal FDG fluorescence, 48 h | hit rate 0.064% among 350,000 | AID 624291, 2012; active = well fitted activation curve with a large enough effect; inconclusive = small, poorly fitted or top-dose-only effect; inactive = no such curve, though single readings can be large or run the other way;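 note: potency is the fitted concentration of half-maximal effect; 100% = response of the positive control SU9516; nearly all actives have a fitted effect of over 60% in size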
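alpha7betagal+/- myoblasts (passage 13, 250/well) treated 48 h at 37C with compounds at 1:260 dilution of DMSO stock. Lysed, then beta-galactosidase activity read as FDG fluorescence (ex 480/em 540) after 30 min, with pre-read for autofluorescence.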
DRD3 agonist – qHTS of D3 Dopamine Receptor Agonist: qHTS. D(3) dopamine receptor (Homo sapiens), P35462. D3R DiscoveRx beta-arrestin cells, luminescence, 90 min. max activation, %. hit rate 0.58% among 410,000. AID 652048, 2013; in the data active = max activation above about 30%; note: 0% is about no effect
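Cells at 1500/well, incubated overnight, then treated with pinned compounds (dopamine as control) for 90 min at 37 degrees C. DiscoveRx reagent added for 30 - 60 minutes at room temperature; luminescence read.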
Starred values were filed as active, the others as inactive; [ ] = dose if it differs, or a comment.

For COc1ccc(-c2cc(NC=O)c3ncc(-c4cc(OC)c(OC)c(OC)c4)n3c2)cc1 the results were DRD3 antagonist 8 and DRD3 agonist -7.
CC(C)NC(=O)C1(C)CSCC(=O)N1Cc1ccco1 (stereo not given) was read as DRD3 antagonist 7 and DRD3 agonist -6.
`CCOC(=O)c1nnc(-c2cccs2)nc1Oc1ccc(Cl)cc1` gave DRD3 antagonist -67*, a7 integrin act -3% and DRD3 agonist 1.
For O=C(C1CCN(S(=O)(=O)c2cccc3nsnc23)CC1)N1CC=C(c2ccccc2)CC1 the results were DRD3 antagonist 19, a7 integrin act 1% and DRD3 agonist 2.
CN1CCN(C(=O)NC2CCCCC2)CC1 was read as DRD3 antagonist -54*, a7 integrin act 0% and DRD3 agonist -1.
Screening CCCN(CCC)CCCNC(=O)c1cn(C)c2ccc(S(=O)(=O)N(C)C3CCCCC3)cc2c1=O returned DRD3 antagonist -2, a7 integrin act -4% and DRD3 agonist -6.
CC(O)(c1cccnc1)c1nc(-c2cccc(C(F)(F)F)c2)cs1 (stereo not given) was read as DRD3 antagonist 1 and DRD3 agonist 38*.
For CC1=NN(c2ccccc2)C(=O)C1N=Nc1ccc(N)cc1 (stereo not given) the results were DRD3 antagonist -60*, a7 integrin act -6% and DRD3 agonist -15.
`N#C/C(=C/c1cccc(O)c1)C(=O)NCc1ccc(Cl)cc1` gave DRD3 antagonist -22, a7 integrin act -32% and DRD3 agonist -4.
`O=C(NCc1cc(C(F)(F)F)ccc1Cl)c1cccc2c1C(=O)c1ccc(N3CCC(Cc4ccccc4)CC3)cc1S2(=O)=O` gave DRD3 antagonist 5, a7 integrin act 9% and DRD3 agonist 47*.
`O=C(OCC(=O)N1CCN(C(=O)c2ccco2)CC1)c1sc2cc(F)ccc2c1Cl` gave DRD3 antagonist 6, a7 integrin act 6% and DRD3 agonist -2.
COc1ccc(N2CCN(Cc3nc(-c4ccccc4)no3)CC2)cc1 was read as DRD3 antagonist 14, a7 integrin act -3% and DRD3 agonist 3.
For COc1ccc(C[C@H]2CN3C(=NC[C@@H]3C(C)C)N2C[C@H](C)NC(=O)c2ccc(C)c(Br)c2)cc1 the results were DRD3 antagonist -76*, a7 integrin act -52% and DRD3 agonist -60.
For NC(=O)c1ccc(Oc2ccc3ccc(=O)oc3c2)c([N+](=O)[O-])c1 the results were DRD3 antagonist 9, a7 integrin act -13% and DRD3 agonist 3.
`COc1ccc(-c2nc3ccc(C)cn3c2CC2CCCCC2)cc1OC` gave DRD3 antagonist 4 and DRD3 agonist -3.
Screening Cc1ccc(NS(=O)(=O)c2c(C)[nH]c(C)c2C(=O)N2CCCCC2)cc1C returned DRD3 antagonist inconclusive, a7 integrin act -14% and DRD3 agonist 1.
C=CCNCCCOc1ccc(C)cc1Br was read as DRD3 antagonist inconclusive, a7 integrin act -2% and DRD3 agonist -31.
`COc1cc(C(=O)Nc2cc(C)ccc2OCc2cc(=O)n3c(C)csc3n2)cc(OC)c1OC` gave DRD3 agonist 0.
`O=C(Nc1cc(=O)[nH]c(=O)[nH]1)c1cccc(Br)c1` gave DRD3 antagonist -4, a7 integrin act 15% and DRD3 agonist -8.
O=C(CNCc1ccco1)Nc1cc(S(=O)(=O)N2CCOCC2)ccc1N1CCOCC1 was read as DRD3 antagonist 7, a7 integrin act -12% and DRD3 agonist -10.
Screening CC1CN(CCOc2ccccc2-c2ccccc2)CC(C)O1 (stereo not given) returned DRD3 antagonist inconclusive, a7 integrin act -32% and DRD3 agonist -10.
O=c1nccc(N/N=C/c2ccccc2)[nH]1 was read as DRD3 antagonist 6, a7 integrin act inconclusive and DRD3 agonist 3.
`O=C(NC1CCN(Cc2ccc(Cl)cc2)CC1)c1cn(-c2ccccc2)nc1-c1cccnc1` gave DRD3 antagonist -62*, a7 integrin act -51% and DRD3 agonist -22.
For C[C@@H](C(=O)Nc1ccc2ccccc2c1)[C@@H]1C[C@@]1(C)[C@@H](NC(=O)c1cnccn1)c1ccccc1 the results were DRD3 antagonist -75*, a7 integrin act -23% and DRD3 agonist -11.
Screening COc1ccc(CC(=O)NCC(c2ccc(OC)cc2)N(C)C)cc1 (stereo not given) returned DRD3 antagonist 2, a7 integrin act -8% and DRD3 agonist -7.
For CCOC(=O)C1CCCN(CCC(=O)Nc2ccc3c(c2)CCC3)C1 (stereo not given) the results were DRD3 antagonist -56*, a7 integrin act -17% and DRD3 agonist -35.
Cc1ccc(-n2ncc3c(=O)[nH]c(SCC(=O)N4CCOCC4)nc32)cc1 was read as DRD3 antagonist -16, a7 integrin act -17% and DRD3 agonist -4.

Screens (PubChem)
